From the supplement of paper PMC11732987, “Enantioselective OTUD7B fragment discovery through chemoproteomics screening and high-throughput optimisation” (Communications Chemistry, 2025)

Legend:
Assay in all cases: log2 ratio of Biotin-Ahx-Ub-VS probe labelling (fragment/DMSO); higher = less target engagement (more negative = stronger competition), active = hit call of the paper (q ≤ 0.05, log2 ratio ≤ -1)
Details in all cases: compound concentration: 200 uM; treatment time: 3 h
USP19 = target: T1, USP19 (UniProt O94966)
T1 sequence (whole entry): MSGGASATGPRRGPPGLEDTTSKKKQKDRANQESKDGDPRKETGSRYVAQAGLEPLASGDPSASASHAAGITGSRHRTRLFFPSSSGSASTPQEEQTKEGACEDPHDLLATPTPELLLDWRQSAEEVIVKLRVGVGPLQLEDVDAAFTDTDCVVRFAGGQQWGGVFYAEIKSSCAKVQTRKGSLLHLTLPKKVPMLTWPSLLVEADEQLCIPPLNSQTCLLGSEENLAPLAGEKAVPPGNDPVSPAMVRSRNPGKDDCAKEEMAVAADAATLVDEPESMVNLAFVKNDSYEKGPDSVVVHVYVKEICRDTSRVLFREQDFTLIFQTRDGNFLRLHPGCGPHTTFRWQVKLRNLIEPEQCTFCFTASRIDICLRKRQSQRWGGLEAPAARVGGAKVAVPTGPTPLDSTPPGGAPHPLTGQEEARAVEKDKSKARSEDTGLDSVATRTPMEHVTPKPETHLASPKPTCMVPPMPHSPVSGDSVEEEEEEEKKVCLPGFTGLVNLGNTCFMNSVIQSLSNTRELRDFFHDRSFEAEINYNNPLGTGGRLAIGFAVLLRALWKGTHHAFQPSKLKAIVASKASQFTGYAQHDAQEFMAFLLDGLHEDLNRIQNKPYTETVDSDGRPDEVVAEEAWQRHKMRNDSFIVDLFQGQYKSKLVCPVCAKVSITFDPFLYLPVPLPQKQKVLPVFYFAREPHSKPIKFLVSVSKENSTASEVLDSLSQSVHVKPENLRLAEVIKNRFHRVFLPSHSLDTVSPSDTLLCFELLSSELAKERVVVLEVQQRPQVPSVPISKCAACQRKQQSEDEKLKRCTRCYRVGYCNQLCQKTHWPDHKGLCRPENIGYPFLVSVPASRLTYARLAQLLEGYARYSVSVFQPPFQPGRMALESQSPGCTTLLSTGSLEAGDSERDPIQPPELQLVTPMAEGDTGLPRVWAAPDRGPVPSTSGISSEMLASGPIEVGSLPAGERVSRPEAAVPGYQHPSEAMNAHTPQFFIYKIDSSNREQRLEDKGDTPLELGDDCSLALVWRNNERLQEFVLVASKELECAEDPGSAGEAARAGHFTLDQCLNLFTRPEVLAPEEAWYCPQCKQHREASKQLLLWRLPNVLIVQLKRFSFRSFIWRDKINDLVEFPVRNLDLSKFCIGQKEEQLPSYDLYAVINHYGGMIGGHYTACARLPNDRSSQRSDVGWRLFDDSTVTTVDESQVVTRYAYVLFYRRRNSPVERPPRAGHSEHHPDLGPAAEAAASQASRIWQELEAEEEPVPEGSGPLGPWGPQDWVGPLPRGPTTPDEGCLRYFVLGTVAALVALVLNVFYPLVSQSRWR
Method in brief: (§1)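 HEK293T lysate (495 µg per sample, in Tris/CHAPS/IGEPAL buffer with protease inhibitors) was treated in triplicate with fragment at 200 µM or with DMSO for 3 h. It was then treated with Biotin-Ahx-Ub-VS (0.5 µM final) for 1 h. Labelled DUBs were NeutrAvidin-enriched, digested with LysC and trypsin, and run by diaPASEF LC-MS/MS. Spectronaut label-free quantities were global-median-normalised. Values are average log2 ratios fragment/DMSO by unpaired t-test, using proteins with ≥2 unique peptides.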

USP22 = target: T2, USP22 (UniProt Q9UPT9)
T2 sequence (whole entry): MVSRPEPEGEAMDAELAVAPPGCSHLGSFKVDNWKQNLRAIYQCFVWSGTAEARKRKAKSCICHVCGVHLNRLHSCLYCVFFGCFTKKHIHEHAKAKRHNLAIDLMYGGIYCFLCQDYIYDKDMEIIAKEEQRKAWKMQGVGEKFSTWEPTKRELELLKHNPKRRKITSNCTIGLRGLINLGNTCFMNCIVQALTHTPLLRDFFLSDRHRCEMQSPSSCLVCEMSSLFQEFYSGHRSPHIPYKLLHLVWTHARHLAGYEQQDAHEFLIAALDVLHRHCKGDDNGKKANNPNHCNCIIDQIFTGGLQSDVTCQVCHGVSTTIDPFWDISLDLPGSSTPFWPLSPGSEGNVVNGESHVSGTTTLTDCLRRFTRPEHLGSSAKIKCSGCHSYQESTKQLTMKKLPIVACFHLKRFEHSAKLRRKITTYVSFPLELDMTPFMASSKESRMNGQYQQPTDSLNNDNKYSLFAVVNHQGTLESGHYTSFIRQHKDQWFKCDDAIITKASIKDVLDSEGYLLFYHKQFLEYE
Method in brief: as §1

USP24 = USP24 (UniProt Q9UPU5)
USP24, sequence (Q9UPU5 whole entry): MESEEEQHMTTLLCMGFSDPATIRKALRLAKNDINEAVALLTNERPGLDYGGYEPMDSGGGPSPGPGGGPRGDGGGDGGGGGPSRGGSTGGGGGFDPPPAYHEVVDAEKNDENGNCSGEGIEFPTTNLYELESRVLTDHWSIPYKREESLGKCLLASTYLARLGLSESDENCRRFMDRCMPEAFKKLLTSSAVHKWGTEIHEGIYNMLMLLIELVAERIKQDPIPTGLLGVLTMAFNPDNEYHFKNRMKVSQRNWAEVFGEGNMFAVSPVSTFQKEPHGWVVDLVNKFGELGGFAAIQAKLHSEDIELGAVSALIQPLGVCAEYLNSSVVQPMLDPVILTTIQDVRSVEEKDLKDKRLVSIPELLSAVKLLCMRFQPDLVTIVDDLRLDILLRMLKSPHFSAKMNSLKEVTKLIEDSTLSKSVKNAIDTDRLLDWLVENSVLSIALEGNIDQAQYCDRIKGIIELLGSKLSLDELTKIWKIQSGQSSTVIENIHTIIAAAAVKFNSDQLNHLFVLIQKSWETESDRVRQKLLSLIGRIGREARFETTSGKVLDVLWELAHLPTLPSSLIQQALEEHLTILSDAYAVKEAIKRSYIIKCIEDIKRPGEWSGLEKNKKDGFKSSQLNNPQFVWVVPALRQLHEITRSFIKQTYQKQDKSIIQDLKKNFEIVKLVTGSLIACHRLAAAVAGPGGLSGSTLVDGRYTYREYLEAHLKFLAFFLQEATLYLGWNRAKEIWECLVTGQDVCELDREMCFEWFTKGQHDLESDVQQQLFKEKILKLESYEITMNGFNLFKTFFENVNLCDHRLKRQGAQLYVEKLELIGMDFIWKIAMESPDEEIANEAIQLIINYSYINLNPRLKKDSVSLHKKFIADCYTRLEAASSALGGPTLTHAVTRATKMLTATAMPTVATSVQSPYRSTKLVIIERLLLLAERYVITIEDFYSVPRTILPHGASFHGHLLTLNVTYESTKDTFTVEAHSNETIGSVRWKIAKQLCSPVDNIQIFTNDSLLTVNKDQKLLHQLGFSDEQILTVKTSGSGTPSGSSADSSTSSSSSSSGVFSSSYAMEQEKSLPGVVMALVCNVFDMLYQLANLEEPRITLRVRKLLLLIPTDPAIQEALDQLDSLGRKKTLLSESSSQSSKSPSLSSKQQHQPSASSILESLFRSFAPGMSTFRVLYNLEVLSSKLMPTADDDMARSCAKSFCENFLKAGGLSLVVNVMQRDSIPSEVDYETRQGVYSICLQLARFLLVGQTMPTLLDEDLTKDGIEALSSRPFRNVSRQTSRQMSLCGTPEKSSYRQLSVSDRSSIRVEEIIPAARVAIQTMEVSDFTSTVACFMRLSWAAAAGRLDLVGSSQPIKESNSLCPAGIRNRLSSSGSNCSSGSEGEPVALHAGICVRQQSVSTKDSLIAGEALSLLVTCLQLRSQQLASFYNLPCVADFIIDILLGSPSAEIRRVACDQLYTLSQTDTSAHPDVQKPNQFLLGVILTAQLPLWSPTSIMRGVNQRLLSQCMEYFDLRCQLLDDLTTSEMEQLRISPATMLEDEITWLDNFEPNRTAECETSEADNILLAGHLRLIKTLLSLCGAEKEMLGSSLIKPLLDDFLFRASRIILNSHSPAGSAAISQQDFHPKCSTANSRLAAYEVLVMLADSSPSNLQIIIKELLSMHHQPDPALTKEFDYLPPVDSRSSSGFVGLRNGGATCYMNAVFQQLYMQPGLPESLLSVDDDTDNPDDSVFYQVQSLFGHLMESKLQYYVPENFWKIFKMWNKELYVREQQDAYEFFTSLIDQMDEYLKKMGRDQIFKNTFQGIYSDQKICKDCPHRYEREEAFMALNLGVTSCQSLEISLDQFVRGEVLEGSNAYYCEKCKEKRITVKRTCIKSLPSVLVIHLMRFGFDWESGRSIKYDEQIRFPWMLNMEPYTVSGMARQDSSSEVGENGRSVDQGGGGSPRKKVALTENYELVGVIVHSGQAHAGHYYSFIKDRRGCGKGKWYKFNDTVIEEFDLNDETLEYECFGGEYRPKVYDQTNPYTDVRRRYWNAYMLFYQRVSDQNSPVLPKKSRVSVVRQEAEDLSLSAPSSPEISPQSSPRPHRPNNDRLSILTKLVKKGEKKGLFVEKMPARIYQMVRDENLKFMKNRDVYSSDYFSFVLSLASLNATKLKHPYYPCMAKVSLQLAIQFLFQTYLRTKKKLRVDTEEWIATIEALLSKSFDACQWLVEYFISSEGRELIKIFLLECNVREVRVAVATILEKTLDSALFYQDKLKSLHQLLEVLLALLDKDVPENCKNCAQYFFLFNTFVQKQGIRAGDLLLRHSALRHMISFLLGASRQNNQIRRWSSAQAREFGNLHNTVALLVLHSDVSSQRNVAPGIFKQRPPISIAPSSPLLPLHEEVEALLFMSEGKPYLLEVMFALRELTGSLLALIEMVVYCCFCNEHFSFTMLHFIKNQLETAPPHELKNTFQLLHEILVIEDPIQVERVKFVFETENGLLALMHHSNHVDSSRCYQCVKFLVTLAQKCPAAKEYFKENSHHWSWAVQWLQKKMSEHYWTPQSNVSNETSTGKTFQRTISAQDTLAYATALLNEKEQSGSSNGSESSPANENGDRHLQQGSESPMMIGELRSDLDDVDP
Method in brief: as §1

USP25 = target: T3, USP25 (UniProt Q9UHP3)
T3 sequence (whole entry): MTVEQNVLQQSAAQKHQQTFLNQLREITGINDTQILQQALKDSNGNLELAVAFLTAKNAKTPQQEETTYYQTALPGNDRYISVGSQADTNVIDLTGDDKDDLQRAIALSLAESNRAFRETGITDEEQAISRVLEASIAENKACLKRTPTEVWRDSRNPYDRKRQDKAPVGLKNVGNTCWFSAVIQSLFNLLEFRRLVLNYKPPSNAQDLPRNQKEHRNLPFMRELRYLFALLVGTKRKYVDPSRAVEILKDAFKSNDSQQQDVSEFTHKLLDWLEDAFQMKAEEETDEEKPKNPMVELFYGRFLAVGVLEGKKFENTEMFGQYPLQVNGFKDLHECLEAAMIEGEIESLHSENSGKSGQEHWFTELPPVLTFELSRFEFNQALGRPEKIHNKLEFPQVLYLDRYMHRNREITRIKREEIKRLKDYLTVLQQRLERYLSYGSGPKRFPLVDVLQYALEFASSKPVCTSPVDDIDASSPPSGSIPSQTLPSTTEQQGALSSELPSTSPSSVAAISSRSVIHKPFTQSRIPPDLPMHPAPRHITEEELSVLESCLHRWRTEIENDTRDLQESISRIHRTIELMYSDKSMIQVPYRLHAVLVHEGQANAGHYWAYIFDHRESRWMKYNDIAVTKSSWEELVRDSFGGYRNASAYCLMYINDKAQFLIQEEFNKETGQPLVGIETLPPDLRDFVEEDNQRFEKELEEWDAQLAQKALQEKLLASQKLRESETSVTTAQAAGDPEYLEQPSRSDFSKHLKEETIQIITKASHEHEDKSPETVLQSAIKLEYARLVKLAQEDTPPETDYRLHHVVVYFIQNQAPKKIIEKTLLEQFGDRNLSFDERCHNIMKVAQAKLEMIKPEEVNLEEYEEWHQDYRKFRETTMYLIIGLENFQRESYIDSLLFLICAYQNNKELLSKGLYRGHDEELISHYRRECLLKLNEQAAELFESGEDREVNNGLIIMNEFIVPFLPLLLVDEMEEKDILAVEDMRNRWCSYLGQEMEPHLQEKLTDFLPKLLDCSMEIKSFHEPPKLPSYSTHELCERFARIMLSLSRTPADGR
Method in brief: as §1

USP28 = target: T4, USP28 (UniProt Q96RU2)
T4 sequence (whole entry): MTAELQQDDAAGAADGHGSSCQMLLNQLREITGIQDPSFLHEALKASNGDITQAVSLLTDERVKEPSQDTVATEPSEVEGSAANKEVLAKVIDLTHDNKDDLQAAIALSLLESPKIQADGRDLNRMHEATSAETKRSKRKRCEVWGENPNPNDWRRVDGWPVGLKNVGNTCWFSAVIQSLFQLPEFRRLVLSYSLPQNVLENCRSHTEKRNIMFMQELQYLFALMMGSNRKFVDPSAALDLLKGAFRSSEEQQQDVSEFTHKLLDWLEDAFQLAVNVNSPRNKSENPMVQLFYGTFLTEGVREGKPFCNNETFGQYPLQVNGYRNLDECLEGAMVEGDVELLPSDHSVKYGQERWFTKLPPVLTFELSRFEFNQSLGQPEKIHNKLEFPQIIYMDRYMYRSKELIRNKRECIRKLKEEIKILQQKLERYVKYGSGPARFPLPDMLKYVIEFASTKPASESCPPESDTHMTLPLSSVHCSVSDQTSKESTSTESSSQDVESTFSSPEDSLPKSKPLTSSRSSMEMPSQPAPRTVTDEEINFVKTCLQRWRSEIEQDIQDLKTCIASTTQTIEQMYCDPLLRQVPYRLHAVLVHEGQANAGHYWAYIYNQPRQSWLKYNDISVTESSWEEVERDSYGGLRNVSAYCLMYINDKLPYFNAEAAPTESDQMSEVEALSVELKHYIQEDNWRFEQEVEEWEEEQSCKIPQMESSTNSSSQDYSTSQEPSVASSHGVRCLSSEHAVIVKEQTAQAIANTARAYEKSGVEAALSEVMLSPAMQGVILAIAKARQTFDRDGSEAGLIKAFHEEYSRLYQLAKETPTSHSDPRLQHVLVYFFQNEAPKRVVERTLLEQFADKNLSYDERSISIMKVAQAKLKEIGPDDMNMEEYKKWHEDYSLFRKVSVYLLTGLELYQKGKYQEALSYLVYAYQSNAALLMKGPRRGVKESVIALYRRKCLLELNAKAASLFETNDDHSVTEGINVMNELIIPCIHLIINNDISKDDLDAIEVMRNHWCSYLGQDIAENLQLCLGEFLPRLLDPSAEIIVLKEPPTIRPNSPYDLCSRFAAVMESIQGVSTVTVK
Method in brief: as §1

Measured: log2 ratio of Biotin-Ahx-Ub-VS probe labelling

O=C(CCl)NCCC1=CCCCC1
inactive: USP19 -0.00951 | USP22 -0.0359 | USP24 -0.0898 | USP25 -0.223 | USP28 -0.444
